Experiment [1] deals with Bile acid receptor (Homo sapiens) (UniProt Q96RI1). Briefly: ATG_IR1_CIS: Attagene CIS-FACTORIAL HepG2 Assay for human Nuclear Receptor Subfamily 1 Group H Member 4 (NR1H4), IR1 submotif (AID 2282946). Conditions: IR1 reporter transcription, actives raise or lower the signal. The procedure, abridged:
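HepG2 cells transiently transfected with multiplexed cis-element reporter units read endogenous transcription factor activity. After 24 h compound exposure, reporter mRNA was quantified by RT-PCR, fluorescent labelling, HpaI digestion and capillary electrophoresis; bidirectional fitting versus DMSO baseline.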

Experiment [2] in a line: ATG_GRE_CIS: Attagene CIS-FACTORIAL HepG2 Assay for human Glucocorticoid Response Elements (GRE) (AID 2282947). Conditions: HepG2 GRE cis-reporter, Attagene multiplex mRNA; actives raise or lower the signal. An outline of the steps:
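Reporter transcripts read by RT-PCR with capillary electrophoresis fluorescence after a 24 h chemical exposure of HepG2 cells transiently transfected with multiple cis-element reporter units. Gain or loss fitted against DMSO.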

A short description of experiment [3]: ATG_ISRE_CIS: Attagene CIS-FACTORIAL HepG2 Assay for human Interferon Regulatory Factor 1 (IRF1) binding to an Interferon-Stimulated Response Element (ISRE) (AID 2282948). Conditions: HepG2 ISRE cis-reporter (Attagene), mRNA transcription readout; actives raise or lower the signal. The procedure, abridged: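 Read-out: fluorescent RT-PCR products resolved by capillary electrophoresis, reporting endogenous transcription factor activity via ISRE-driven reporter mRNA in transfected HepG2 cells dosed for 24 h; gain or loss fitted relative to DMSO.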

The nature of experiment [4]: ATG_M_32_CIS: Attagene CIS-FACTORIAL HepG2 Assay for M32 Transcription Factor (Internal Marker) (AID 2282949).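 Also: background control marker of the multiplexed CIS panel rather than a real target.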 As to conditions: HepG2 Attagene cis-factorial M32 reporter, mRNA; actives raise or lower the signal. The procedure, abridged:
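HepG2 human liver cells transiently transfected with cis-promoter-driven multiple reporter transcription units, dosed 24 h. Reporter mRNA quantified by RT-PCR, FAM-labelled primer extension, HpaI digest and capillary electrophoresis; bidirectional fit versus DMSO baseline.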

A short description of experiment [5]: ATG_M_06_CIS: Attagene CIS-FACTORIAL HepG2 Assay for M06 Transcription Factor (Internal Marker) (AID 2282950). As to conditions: HepG2 Attagene CIS-FACTORIAL M06 internal marker reporter; actives raise or lower the signal. The procedure, abridged:
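Fluorescence-labelled RT-PCR products from cis-promoter reporter units, cut with HpaI and resolved by capillary electrophoresis, give the signal. Cells are human HepG2, dosed for 24 h. Serves as background control, fitted relative to DMSO.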

The target in experiment [6] is Hypoxia-inducible factor 1-alpha (Homo sapiens) (UniProt Q16665). As to the kind of experiment: ATG_HIF1a_CIS: Attagene CIS-FACTORIAL HepG2 Assay for human Hypoxia Inducible Factor 1 (HIF1A) (AID 2282951). Conditions: HepG2 Attagene cis-factorial HIF1a reporter transcription; actives raise or lower the signal. The procedure, abridged:
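HepG2 cells transiently transfected with multiplexed cis-promoter reporter units; reporter mRNA read 24 h after dosing by RT-PCR, 6-FAM primer-extension labelling, HpaI digestion and capillary electrophoresis. Bidirectional fit versus DMSO baseline.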

In experiment [7] the target is Hepatocyte nuclear factor 6 (Homo sapiens) (UniProt Q9UBC0). As to the kind of experiment: ATG_HNF6_CIS: Attagene CIS-FACTORIAL HepG2 Assay for human Hepatocyte Nuclear Factor 6 (HNF6) (AID 2282952). Conditions: HepG2 Attagene cis-factorial HNF6 reporter transcription; actives raise or lower the signal. The procedure, abridged:
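Readout: fluorescent reporter-transcript fragments resolved by capillary electrophoresis after RT-PCR, reflecting endogenous factor activity in transfected HepG2. Exposure 24 h. Gain or loss of signal fitted bidirectionally against DMSO.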

In experiment [8] the target is Heat shock factor protein 1 (Homo sapiens) (UniProt Q00613). As to the kind of experiment: ATG_HSE_CIS: Attagene CIS-FACTORIAL HepG2 Assay for human Heat Shock Transcription Factor 1 (HSE) (AID 2282953). Conditions: HepG2 HSE cis-reporter, Attagene RNA transcription; actives raise or lower the signal. An outline of the steps: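 After a 24 h incubation with test chemical, transfected HepG2 cells were harvested for RNA; reporter transcripts were measured by RT-PCR and capillary electrophoresis. Values reflect gain or loss of signal relative to DMSO.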

Experiment [9] in a line: ATG_MRE_CIS: Attagene CIS-FACTORIAL HepG2 Assay for human Metal Responsive Element (MRE) (AID 2282954). Conditions: HepG2 MRE cis-reporter transcription, Attagene multiplex; actives raise or lower the signal. The procedure, abridged: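 Endogenous MRE-dependent transcription read as reporter mRNA in transiently transfected human HepG2 cells at 24 h. RNA reverse-transcribed, PCR-amplified, labelled and resolved by capillary electrophoresis; gain or loss relative to DMSO.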

Experiment [10] deals with Paired box protein Pax-6 (Homo sapiens) (UniProt P26367). Briefly: ATG_Pax6_CIS: Attagene CIS-FACTORIAL HepG2 Assay for human Paired Box 6 (PAX6) (AID 2282956). As to conditions: HepG2 CIS-FACTORIAL PAX6 reporter transcription, RNA readout; actives raise or lower the signal. The procedure, abridged:
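Readout: reporter transcript fluorescence after RT-PCR and capillary electrophoresis. Cells: HepG2, transiently transfected with cis-regulated MRTUs. Exposure 24 h. Gain or loss of signal fitted bidirectionally relative to DMSO.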

Experiment [11] can be described thus: ATG_PXRE_CIS: Attagene CIS-FACTORIAL HepG2 Assay for human Pregnane X Receptor Element (PXRE) (AID 2282957). As to conditions: HepG2 Attagene CIS-FACTORIAL PXRE reporter, mRNA; actives raise or lower the signal. An outline of the steps:
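Read-out: fluorescence of reporter-specific RT-PCR products resolved by capillary electrophoresis, fitted bidirectionally relative to DMSO. Human HepG2 liver cells carried transfected cis-promoter reporter units and were exposed to chemicals for 24 h.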

Experiment [12] can be described thus: ATG_PPRE_CIS: Attagene CIS-FACTORIAL HepG2 Assay for human Peroxisome Proliferator-activated Response Element (PPRE) (AID 2282958). Conditions: HepG2 PPRE cis-element reporter, Attagene transcription factor profiling; actives raise or lower the signal. The procedure, abridged:
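HepG2 cells transiently transfected with multiplexed cis-element reporter units measure endogenous transcription factor activity. After 24 h compound exposure, reporter mRNA is quantified by RT-PCR, 6-FAM labeling, HpaI digestion and capillary electrophoresis; bidirectional fits are made against DMSO baseline.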

Experiment [13] in a line: ATG_RORE_CIS: Attagene CIS-FACTORIAL HepG2 Assay for human RAR-related Orphan Receptor Element (RORE) (AID 2282959). Conditions: HepG2 Attagene cis-factorial RORE reporter, mRNA; actives raise or lower the signal. An outline of the steps:
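HepG2 cells transiently transfected with multiple cis-element reporter transcription units, exposed to chemical for 24 h. Reporter mRNA quantified by RT-PCR, 6-FAM primer-extension labeling, HpaI digestion and capillary electrophoresis; bidirectional fit versus DMSO baseline.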

Experiment [14] can be described thus: ATG_Sox_CIS: Attagene CIS-FACTORIAL HepG2 Assay for human SRY-box transcription factor (SOX) (AID 2282960). Conditions: HepG2 Attagene cis-factorial SOX reporter, mRNA; actives raise or lower the signal. An outline of the steps: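 HepG2 cells transiently transfected with cis-element-driven multiple reporter transcription units, dosed 24 h; reporter mRNA measured by RT-PCR, FAM labelling, HpaI digestion and capillary electrophoresis. Bidirectional fit versus DMSO baseline.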

Experiment [15] addresses Transcription factor Sp1 (Homo sapiens) (UniProt P08047). Briefly: ATG_Sp1_CIS: Attagene CIS-FACTORIAL HepG2 Assay for human Specificity Protein 1 (Sp1) (AID 2282961). Conditions: HepG2 Sp1 cis-reporter transcription, actives raise or lower the signal. The procedure, abridged: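 HepG2 cells transiently transfected with multiple reporter transcription units driven by cis-regulatory elements; Sp1-responsive reporter mRNA measured 24 h after dosing by RT-PCR and capillary electrophoresis fluorescence, fitted bidirectionally against DMSO baseline.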

Experiment [16] in a line: ATG_SREBP_CIS: Attagene CIS-FACTORIAL HepG2 Assay for human Sterol Regulatory Element Binding (SREBP) (AID 2282962). As to conditions: HepG2 Attagene cis-factorial SREBP reporter, mRNA; actives raise or lower the signal. The procedure, abridged: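 Readout: fluorescent reporter-transcript peaks resolved by capillary electrophoresis after RT-PCR. Cells were human HepG2 carrying transfected cis-promoter reporter constructs, dosed for 24 h. Gain or loss of signal was fitted against DMSO controls.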

The target in experiment [17] is Signal transducer and activator of transcription 3 (Homo sapiens) (UniProt P40763). As to the kind of experiment: ATG_STAT3_CIS: Attagene CIS-FACTORIAL HepG2 Assay for human Signal Transducer and Activator of Transcription 3 (STAT3) (AID 2282963). Conditions: HepG2, Attagene cis-factorial STAT3 reporter transcription; actives raise or lower the signal. The procedure, abridged: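 Readout is reporter transcript quantified by RT-PCR and capillary electrophoresis, with 6-FAM primer extension and HpaI digestion. Total RNA is taken 24 h after dosing transiently transfected HepG2 carrying cis-regulated reporter units. Bidirectional fit against DMSO.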

Experiment [18] can be described thus: ATG_TA_CIS: Attagene CIS-FACTORIAL HepG2 Assay for human TA Basal Promoter (AID 2282964). Conditions: HepG2 Attagene CIS-factorial TA basal promoter reporter; actives raise or lower the signal. An outline of the steps: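 Multiplexed mRNA reporter assay, HepG2, 24 h. Reporter cDNA amplified, 6-FAM primer-extended, HpaI-cut, CE-sized; DMSO = negative control and baseline.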

The nature of experiment [19]: ATG_TCF_b_cat_CIS: Attagene CIS-FACTORIAL HepG2 Assay for human T-Cell-Factor with beta-catenin (TCF/b-cat) (AID 2282965). Conditions: HepG2 TCF/beta-catenin cis-reporter transcription, actives raise or lower the signal. An outline of the steps: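 Endogenous TCF/LEF activity read as reporter transcript level via RT-PCR and capillary electrophoresis fluorescence in transfected HepG2, 24 h exposure; gain or loss of signal fitted against DMSO controls.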

Experiment [20] in a line: ATG_PBREM_CIS: Attagene CIS-FACTORIAL HepG2 Assay for human Phenobarbital-responsive Enhancer Module (PBREM) (AID 2282955). As to conditions: HepG2 PBREM cis-reporter, Attagene multiplexed transcription; actives raise or lower the signal. An outline of the steps: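 HepG2 cells transiently transfected with multiple cis-regulated reporter transcription units; endogenous factor activity at the PBREM element measured as reporter mRNA 24 h after dosing, via RT-PCR and capillary electrophoresis of fluorescent fragments; bidirectional fitting versus DMSO.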

Outcome and AC50 data for four compounds are collected here from PubChem BioAssay (EPA / NIEHS).

Activity calls are given as the source filed them. The calls were made as follows: active = hit-call score of the fitted dose curve at least 0.9, where 1 is the maximum; inactive = score below 0.9.

For orientation: AC50 means the midpoint of the concentration-response curve, whichever way the signal moves.

Chain of Transcription factor Sp1 (Homo sapiens) (P08047 whole entry, looked up): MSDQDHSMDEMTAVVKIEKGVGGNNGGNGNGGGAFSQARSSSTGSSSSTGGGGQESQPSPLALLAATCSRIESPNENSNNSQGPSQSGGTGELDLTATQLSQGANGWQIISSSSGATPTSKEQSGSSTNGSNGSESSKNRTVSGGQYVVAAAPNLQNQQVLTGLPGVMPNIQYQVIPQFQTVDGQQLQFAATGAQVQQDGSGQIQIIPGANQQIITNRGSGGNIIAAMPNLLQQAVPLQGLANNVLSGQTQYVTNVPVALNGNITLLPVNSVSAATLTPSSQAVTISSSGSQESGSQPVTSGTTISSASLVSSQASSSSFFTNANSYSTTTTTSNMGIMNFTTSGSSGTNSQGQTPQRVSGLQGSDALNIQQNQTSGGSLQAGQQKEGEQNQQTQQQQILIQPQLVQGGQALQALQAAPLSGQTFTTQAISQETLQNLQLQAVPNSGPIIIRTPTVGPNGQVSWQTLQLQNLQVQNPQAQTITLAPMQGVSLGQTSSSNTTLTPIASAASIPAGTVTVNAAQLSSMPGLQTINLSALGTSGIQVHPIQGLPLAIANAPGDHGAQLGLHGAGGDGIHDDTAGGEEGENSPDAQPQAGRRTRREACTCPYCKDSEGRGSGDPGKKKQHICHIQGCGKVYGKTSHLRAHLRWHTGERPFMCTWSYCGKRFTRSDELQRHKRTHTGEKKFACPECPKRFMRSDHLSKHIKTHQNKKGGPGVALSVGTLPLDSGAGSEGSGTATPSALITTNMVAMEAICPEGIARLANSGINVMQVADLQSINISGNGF
Chain of Bile acid receptor (Homo sapiens) (Q96RI1 whole entry, looked up): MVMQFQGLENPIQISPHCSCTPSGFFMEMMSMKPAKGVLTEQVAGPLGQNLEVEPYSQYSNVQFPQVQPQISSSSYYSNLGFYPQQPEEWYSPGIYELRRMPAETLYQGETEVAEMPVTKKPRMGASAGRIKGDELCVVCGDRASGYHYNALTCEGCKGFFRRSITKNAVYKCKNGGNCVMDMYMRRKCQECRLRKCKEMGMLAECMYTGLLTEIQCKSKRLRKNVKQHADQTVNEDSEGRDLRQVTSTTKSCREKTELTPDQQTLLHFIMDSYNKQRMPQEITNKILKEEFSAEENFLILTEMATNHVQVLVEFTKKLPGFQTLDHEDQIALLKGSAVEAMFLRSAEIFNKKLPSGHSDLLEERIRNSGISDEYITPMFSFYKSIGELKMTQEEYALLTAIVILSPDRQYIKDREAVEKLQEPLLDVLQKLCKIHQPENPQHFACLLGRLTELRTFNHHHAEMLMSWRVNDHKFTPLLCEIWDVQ
Chain of Signal transducer and activator of transcription 3 (Homo sapiens) (P40763 whole entry, looked up): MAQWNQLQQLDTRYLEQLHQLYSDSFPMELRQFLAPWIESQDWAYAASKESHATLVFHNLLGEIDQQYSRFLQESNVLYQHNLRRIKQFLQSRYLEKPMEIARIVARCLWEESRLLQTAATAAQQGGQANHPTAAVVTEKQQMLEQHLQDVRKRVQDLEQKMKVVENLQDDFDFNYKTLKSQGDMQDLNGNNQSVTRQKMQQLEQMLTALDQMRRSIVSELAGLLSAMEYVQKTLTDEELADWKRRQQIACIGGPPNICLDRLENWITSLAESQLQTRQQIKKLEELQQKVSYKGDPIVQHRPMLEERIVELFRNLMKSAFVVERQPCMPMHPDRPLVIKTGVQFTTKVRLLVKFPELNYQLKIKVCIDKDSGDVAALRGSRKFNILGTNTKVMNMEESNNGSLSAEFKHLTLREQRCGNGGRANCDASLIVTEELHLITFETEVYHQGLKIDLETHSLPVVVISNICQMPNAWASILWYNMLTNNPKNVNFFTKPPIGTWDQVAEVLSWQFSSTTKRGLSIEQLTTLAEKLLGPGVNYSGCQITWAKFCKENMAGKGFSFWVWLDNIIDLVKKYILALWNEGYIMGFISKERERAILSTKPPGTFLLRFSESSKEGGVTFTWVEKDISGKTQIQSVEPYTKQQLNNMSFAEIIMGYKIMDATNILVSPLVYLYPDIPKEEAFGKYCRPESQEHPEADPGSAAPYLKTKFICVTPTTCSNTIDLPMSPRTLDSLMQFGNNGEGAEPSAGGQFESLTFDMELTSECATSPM
Chain of Hepatocyte nuclear factor 6 (Homo sapiens) (Q9UBC0 whole entry, looked up, the tested form may be a part): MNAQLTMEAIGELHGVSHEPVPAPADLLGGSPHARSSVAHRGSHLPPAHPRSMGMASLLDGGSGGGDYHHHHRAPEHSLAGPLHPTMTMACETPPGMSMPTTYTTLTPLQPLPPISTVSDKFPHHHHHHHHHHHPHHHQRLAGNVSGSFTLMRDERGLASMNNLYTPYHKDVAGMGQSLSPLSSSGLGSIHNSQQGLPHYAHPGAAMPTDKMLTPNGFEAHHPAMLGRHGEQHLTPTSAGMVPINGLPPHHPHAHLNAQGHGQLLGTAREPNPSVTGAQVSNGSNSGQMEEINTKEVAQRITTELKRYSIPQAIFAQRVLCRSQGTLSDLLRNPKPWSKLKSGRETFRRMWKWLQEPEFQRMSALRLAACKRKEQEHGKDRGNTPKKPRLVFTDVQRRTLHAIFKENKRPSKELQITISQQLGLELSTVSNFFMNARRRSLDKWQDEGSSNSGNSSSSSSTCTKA
Chain of Paired box protein Pax-6 (Homo sapiens) (P26367 whole entry, looked up): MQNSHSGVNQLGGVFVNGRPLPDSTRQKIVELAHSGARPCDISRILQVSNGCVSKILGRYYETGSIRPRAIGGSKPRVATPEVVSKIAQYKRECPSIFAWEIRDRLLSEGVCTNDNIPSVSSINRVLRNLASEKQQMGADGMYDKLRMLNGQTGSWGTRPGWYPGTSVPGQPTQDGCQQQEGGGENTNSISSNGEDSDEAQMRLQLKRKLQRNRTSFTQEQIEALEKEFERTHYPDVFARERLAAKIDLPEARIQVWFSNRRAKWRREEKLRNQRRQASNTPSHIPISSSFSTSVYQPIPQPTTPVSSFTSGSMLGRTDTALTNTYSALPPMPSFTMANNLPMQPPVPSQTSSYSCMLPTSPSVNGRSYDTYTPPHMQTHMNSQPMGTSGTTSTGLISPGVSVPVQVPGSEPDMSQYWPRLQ
Chain of Heat shock factor protein 1 (Homo sapiens) (Q00613 whole entry, looked up): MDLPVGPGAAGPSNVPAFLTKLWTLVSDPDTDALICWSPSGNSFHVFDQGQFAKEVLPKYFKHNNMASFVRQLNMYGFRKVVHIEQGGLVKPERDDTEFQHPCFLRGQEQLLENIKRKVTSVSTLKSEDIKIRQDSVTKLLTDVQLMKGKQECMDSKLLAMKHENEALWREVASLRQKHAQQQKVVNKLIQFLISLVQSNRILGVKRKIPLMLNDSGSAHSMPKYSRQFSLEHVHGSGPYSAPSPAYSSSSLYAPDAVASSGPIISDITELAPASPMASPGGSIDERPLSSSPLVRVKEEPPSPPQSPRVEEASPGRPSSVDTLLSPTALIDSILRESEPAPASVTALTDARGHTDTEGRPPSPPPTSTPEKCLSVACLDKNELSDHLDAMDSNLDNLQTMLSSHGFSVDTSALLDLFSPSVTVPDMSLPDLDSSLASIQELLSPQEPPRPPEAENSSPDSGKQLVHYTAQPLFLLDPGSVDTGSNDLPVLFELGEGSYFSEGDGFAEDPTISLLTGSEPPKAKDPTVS
Chain of Hypoxia-inducible factor 1-alpha (Homo sapiens) (Q16665 whole entry, looked up): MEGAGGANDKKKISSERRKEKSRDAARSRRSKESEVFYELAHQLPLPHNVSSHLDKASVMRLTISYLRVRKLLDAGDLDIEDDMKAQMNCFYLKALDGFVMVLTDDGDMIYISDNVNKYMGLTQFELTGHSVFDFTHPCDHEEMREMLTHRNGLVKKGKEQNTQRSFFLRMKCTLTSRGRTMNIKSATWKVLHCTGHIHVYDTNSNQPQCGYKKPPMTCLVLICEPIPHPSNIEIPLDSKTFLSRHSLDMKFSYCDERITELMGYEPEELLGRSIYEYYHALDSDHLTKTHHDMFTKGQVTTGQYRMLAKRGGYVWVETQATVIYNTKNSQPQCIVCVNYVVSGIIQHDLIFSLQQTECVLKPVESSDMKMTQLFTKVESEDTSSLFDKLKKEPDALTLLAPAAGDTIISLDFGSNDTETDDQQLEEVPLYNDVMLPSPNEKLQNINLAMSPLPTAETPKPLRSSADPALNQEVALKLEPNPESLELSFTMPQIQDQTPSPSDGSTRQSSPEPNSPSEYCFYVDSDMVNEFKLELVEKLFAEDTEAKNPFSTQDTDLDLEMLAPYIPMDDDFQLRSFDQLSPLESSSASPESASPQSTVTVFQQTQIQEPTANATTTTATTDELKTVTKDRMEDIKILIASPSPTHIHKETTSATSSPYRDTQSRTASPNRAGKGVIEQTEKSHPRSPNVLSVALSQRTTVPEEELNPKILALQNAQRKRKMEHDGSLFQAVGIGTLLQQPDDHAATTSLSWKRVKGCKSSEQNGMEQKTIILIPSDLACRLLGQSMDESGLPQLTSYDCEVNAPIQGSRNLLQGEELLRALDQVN

`NC(=O)NNC(N)=O`: the outcome in experiment [1], in experiment [2], in [3], in experiment [4], in experiment [5] and in experiment [6] was inactive. In addition, the compound was classed as inactive in experiment [7], in experiment [8], in [9], in experiment [10], in experiment [11] and in experiment [12]. Moreover, the result in experiment [13], in experiment [14], in [15], in experiment [16], in experiment [17] and in experiment [18] was inactive.
`CC(C)c1ccc2c(C(C)C)cc(C(C)C)c(S(=O)(=O)O)c2c1`: the compound was classed as inactive in experiment [1], in experiment [2], in [3], in experiment [4], in experiment [5] and in experiment [6]. Further, the compound was called inactive in [7], in [8], in experiment [10], in experiment [12], in experiment [13] and in experiment [14]. Further, the compound was classed as inactive in experiment [15], in experiment [18] and in experiment [19]. Moreover, the concentration at half-maximal activity (AC50) is 21.1 µM (active) in experiment [9], 1.56 µM (active) in [11] and 22.4 µM (active) in [16].
Consider `CC(C)(C)c1ccc(OC(=O)c2ccccc2O)cc1`, for which the call in experiment [1], in experiment [2], in experiment [3], in [4], in [5] and in experiment [6] was inactive. The call in [7], in experiment [8], in [9], in [20], in experiment [10] and in experiment [13] was inactive. For the same compound, the call in experiment [14], in experiment [15], in experiment [16], in experiment [17], in [18] and in [19] was inactive. Besides, the AC50 in experiment [11] is 15.3 µM (active).
Take `Cc1ccc(C2OC[C@@H]3OC(c4ccc(C)cc4)O[C@H]([C@H](O)CO)[C@@H]3O2)cc1` (some centres not stated): the compound was called inactive in experiment [1], in experiment [2], in experiment [3], in experiment [4], in experiment [5] and in experiment [7]. In addition, the compound was called inactive in experiment [8], in experiment [9], in experiment [10], in [12], in [14] and in experiment [15]. Further, the outcome in experiment [16], in experiment [17], in experiment [18] and in experiment [19] was inactive. In addition, the AC50 in experiment [11] is 12.9 µM (active).
